Screening data from PubChem BioAssay.
Compounds with a hit are over-represented: about 2.1% of the library has one in this group of screens.
PvdQ acylase: P. aeruginosa PvdQ acylase inhibitors, primary screen, biochemical, fluorescence, plate reader and imaging, single point | purified PvdQ acylase | PvdQ acylase [Pseudomonas aeruginosa LESB58] | 340,000 compounds, 0.063% hits | inhibition, % at 10 µM | AID 488965, 2010; in the data active means inhibition above about 30%, passing the limit was not always enough;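 further: 0% = vehicle neutral wells and 100% = reference inhibitor wells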
CFTR F508del cor: F508del CFTR correction, initial screen, CFBE line, single point. CFBE cells, YFP halide quenching; stimulated with forskolin plus potentiator P3; % fluorescence drop versus neutral controls. activity (quench increase), % at 7.58 µM. 350,000 compounds, 0.36% hits;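 active means mean added fluorescence quench of at least 8% versus neutral control, with both replicates also reaching 8%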;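 further: cells transiently co-express mutant CFTR-F508del with the halide-sensitive YFP; corrector assay measuring rescue of mutant channel to the surface after 24 h compound exposure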
ARNT-TACC3 inh: disruptors of ARNT/TACC3 protein interaction, primary screen, biochemical, AlphaScreen, single concentration; AlphaScreen His-ARNT PAS-B/GST-TACC3 binding, luminescence; TACC3 fragment carries E629A point mutation; inhibition, % at 9.99 µM; 390,000 compounds, 0.66% hits; AID 623870, 2012;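 active means mean inhibition of replicates at least 50% and at least half of replicates each reaching 50%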;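 further: 0% = complete ARNT plus TACC3 wells and 100% = ARNT alone without TACC3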
ERAP1 inh: human ERAP1 aminopeptidase inhibitors, primary screen, biochemical, single point, plate reader; Endoplasmic reticulum aminopeptidase 1 (Homo sapiens), Q9NZ08; recombinant ERAP1, Leu-AMC fluorescence, 60 min; inhibition, % at 10.7 µM; 340,000 compounds, 0.15% hits;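 active means mean replicate inhibition of at least 30%, or all replicates individually reaching that 30% level; inactive means mean below 30% and not every replicate reaching it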;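 further: 0% = neutral control wells and 100% = L-leucinethiol positive control wells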
Target sequence (Q9NZ08 whole entry, looked up): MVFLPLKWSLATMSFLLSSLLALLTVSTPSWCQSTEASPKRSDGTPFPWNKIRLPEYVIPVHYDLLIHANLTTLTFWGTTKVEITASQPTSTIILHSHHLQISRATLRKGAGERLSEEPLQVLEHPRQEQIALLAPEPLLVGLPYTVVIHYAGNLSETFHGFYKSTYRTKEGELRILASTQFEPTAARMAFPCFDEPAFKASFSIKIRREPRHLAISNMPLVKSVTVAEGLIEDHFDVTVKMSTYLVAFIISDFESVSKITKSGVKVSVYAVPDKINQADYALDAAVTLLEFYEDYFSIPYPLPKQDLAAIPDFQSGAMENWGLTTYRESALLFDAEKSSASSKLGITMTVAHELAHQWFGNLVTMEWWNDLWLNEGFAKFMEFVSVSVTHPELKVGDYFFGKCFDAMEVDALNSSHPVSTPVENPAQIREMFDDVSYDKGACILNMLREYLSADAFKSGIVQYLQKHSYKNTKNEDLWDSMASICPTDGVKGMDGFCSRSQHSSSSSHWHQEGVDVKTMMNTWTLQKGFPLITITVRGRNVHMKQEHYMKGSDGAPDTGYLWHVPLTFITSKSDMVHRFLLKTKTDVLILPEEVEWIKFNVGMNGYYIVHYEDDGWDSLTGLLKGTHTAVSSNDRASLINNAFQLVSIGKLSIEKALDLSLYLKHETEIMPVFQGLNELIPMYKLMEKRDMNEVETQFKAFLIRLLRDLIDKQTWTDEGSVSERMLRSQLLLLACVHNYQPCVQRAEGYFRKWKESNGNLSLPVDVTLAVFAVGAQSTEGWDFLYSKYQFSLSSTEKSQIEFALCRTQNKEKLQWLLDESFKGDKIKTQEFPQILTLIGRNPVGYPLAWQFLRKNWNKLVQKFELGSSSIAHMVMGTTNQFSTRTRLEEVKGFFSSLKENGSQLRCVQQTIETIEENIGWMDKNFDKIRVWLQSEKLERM
Ecoli rRNA inh: reduced GFP signal of wild-type E. coli, primary screen, bacterial rRNA inhibitor project, GFP/RFP fluorescence, OD600, single point. E. coli WT GFP vs humanized-ribosome RFP mutants, 24 h; hits give low values; DMSO median 0, no signal -100. GFP signal change (wild-type ribosome), % (no concentration beside the values). 350,000 compounds, 1.6% hits. AID 720706, 2013;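 active means significant combined selectivity score with lowered wild-type GFP, culture density cut under 30%, mutant RFP and density less affected; inactive means any of these conditions unmet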
The depositor's hits bear a star; ? = inconclusive; nt = no result shown; ! = not confirmed by another sample.

SMILES	PvdQ acylase	CFTR F508del cor	ARNT-TACC3 inh	ERAP1 inh	Ecoli rRNA inh
Cn1c(=O)c2cc(NC(=S)NCc3ccccc3F)ccc2n1Cc1ccccc1	nt	1.0	nt	-6.3	3.9
CCOC(=O)Cc1csc(NC(=O)c2cc(C)cc(C)c2)n1	5.4	3.8	-3.0	-0.5	-25.2*
C[C@@H]1CCCCO[C@@H](CN(C)C)[C@H](C)CN([C@@H](C)CO)C(=O)c2cc(NC(=O)c3ccccc3)ccc2O1	nt	-2.6	-1.7	0.1	5.8
COc1ccccc1N(C(C)=O)C1=C(Cl)C(=O)c2ccccc2C1=O	nt	-7.4	nt	60.5*	-8.7
CN1c2ccc(-c3ccc(C#N)cc3)cc2[C@@H]2[C@@H](CCN2S(=O)(=O)c2cccc(F)c2)[C@H]1CO	nt	1.8	-28.5	0.8	0.2
CCN(c1ccc(OC)cc1)S(=O)(=O)c1cc(-c2cc(C)no2)ccc1OC	-10.4	0.9	-0.2	-0.2	-31.0*
O=C(CCCN1C(=O)C(c2ccccc2)Oc2cccnc21)Nc1cccc(F)c1 (stereo not given)	-12.3	0.9	-3.0	-1.8	-27.4*
N#CCSc1nc2cc(C(=O)N3CCC(C(N)=O)CC3)ccc2c2nc3ccccc3n12	-14.3	nt	46.9*	nt	nt
COc1ccc(C(=O)c2ccc(OC)cc2OC)cc1	21.7	?	2.9	5.2	-1.3
O=C(COc1ccccc1F)NNC(=O)c1cccc(-n2cccc2)c1	-16.5	1.4	nt	-5.1	-43.5*
Cc1onc(-c2ccccc2)c1C(=O)NC(=S)NNC(=O)c1cc(-c2ccc(F)cc2)n[nH]1	-9.4	5.4	0.6	6.1	-33.1*
Cc1ccc(C)c(S(=O)(=O)Nc2ccc(C(=O)NCCc3ccccn3)cc2)c1	-12.7	-2.9	4.0	6.9	-1.3
C/C=C/c1ccc([C@H]2[C@H]3CN(C(=O)Nc4cccc(OC)c4)CC(=O)N3[C@H]2CO)cc1	nt	5.2	nt	0.7	1.4
O=C(O)c1ccccc1C(=O)Nc1n[nH]c(=S)s1	-7.9	2.5	-3.8	79.3*	14.4
CN=c1scc(-c2cccs2)n1/N=C/c1ccccc1O	3.3	nt	8.8	11.9	-26.6*
COc1ccc(NC(=S)N=Nc2c(O)[nH]c3ccccc23)cc1	-2.4	5.0	-1.3	3.2	-47.2*
C[C@@H]1CCCCO[C@@H](CN(C)C(=O)Nc2cccc3ccccc23)[C@@H](C)CN([C@H](C)CO)C(=O)c2cc(NC(=O)c3ccncc3)ccc2O1	nt	-0.5	-5.6	-5.4	5.5
COc1cccc(Nc2c(Nc3cccc(OC)c3)c(=O)c2=O)c1	-6.7	0.0	-5.4	0.7	11.9
OC(c1cccc(Cl)c1)c1nccc2ccccc12 (stereo not given)	35.5*	-0.9	-0.8	-3.1	-16.2
O=C(NC(=O)c1ccccc1Cl)C(=O)Nc1ccc(Cl)cc1	-11.8	-3.4	-0.8	-0.3	19.8
CC(=O)N1[C@@H](CO)[C@@H](c2ccc(-c3ccc(F)cc3)cc2)[C@@H]1CNC(=O)C1CC1	nt	2.6	-0.3	nt	-2.1
O=C(NC1CCC1)[C@H]1[C@H](CO)[C@H]2Cn3c(ccc(-c4ccc(F)cc4)c3=O)[C@@H]1N2Cc1cocn1	nt	-0.5	nt	0.0	-1.6
Cc1cc2c(cc(C(=O)OC(C)C(=O)NCc3ccccc3)n2C)o1 (stereo not given)	5.1	7.2	3.7	2.0	2.9
c1ccc(-c2nc3cccnc3nc2-c2ccccc2)cc1	-3.1	-1.0	9.3	1.6	-23.5*
CC1CC(=O)c2c(cc3c(-c4c(O)cc(O)c5c(O)c6c(cc45)OC(C)CC6=O)c(O)cc(O)c3c2O)O1 (stereo not given)	-7.2	nt	95.7*	nt	nt
SMILES	PvdQ acylase	CFTR F508del cor	ARNT-TACC3 inh	ERAP1 inh	Ecoli rRNA inh
COc1cccc(NC(=O)CCC(=O)Nc2cc(OC)c(NC(=O)c3cccs3)cc2OC)c1	-2.2	-2.7	49.8*	2.1	-2.1
O=C(NCCc1ccccc1)c1ccc(-c2ccccc2C(F)(F)F)o1	nt	-1.1	nt	nt	-40.4
Cc1cccc(NC2=C(NCCO)C(=O)c3ccccc3C2=O)c1	-5.6	nt	38.8*	0.5	1.1
ONC(=Nc1ccccc1Cl)c1ccccc1Cl	10.0	0.0	-3.2	-1.4	-31.5*
Cc1noc(C)c1NC(=O)Nc1cccc2c1O[C@@H](CN(C)C(=O)Nc1ccc3c(c1)OCO3)[C@@H](C)CN([C@H](C)CO)C2=O	-8.3	6.0	3.6	-1.1	-28.2*!
COc1ccc(-c2ccc3c(c2)[C@H]2[C@H](CCN2S(=O)(=O)c2ccc(F)cc2)[C@H](CO)N3C)cc1	nt	5.0	nt	-0.6	-0.8
COc1ccccc1C=NNC(=O)c1ccccc1OCCOc1ccccc1	-19.4	-0.4	-0.8	-0.2	-31.1*
O=C(Nc1ccccc1)[C@@H]1[C@@H](CO)[C@@H]2Cn3c(ccc(C4=CCCCC4)c3=O)[C@@H]2N1Cc1ccccn1	nt	4.3	nt	0.0	-2.3
Cc1onc(-c2ccccc2)c1C(=O)Nc1ccc(NC(=O)c2c(-c3ccccc3)noc2C)cc1	-13.2	0.8	-6.2	nt	0.2
CC(=O)N1CC2(C1)[C@H](c1ccccc1)[C@H](CO)N2Cc1cc(F)ccc1F	nt	-3.9	nt	-2.9	-1.6
CS(=O)(=O)c1ccc2nc(NC(=O)Nc3ccccc3F)sc2c1	-2.7	nt	-16.8	1.4	-5.4
O=C(N[C@H]1CC[C@@H](CCNC(=O)c2ccccc2F)O[C@H]1CO)c1cnccn1	nt	0.4	9.8	7.7	1.6
CCN1[C@@H]2c3ccc(-c4cccnc4)c(=O)n3C[C@H]1[C@H](CO)[C@H]2C(=O)NC1CCCCC1	nt	0.7	-1.5	-3.0	2.0
C=CCNC(=S)Nc1ccc(N2CCOCC2)c(S(=O)(=O)Nc2ccccc2Cl)c1	-12.7	0.7	1.1	-3.8	-33.8*
C[C@H]1CN([C@@H](C)CO)C(=O)c2cc(-c3cccc(F)c3)cnc2O[C@H]1CN(C)C(=O)C1CCC1	nt	-2.5	-10.7	-1.9	-0.8
C[C@@H]1CN([C@H](C)CO)C(=O)c2c(c3ccccc3n2C)-c2ccccc2CO[C@H]1CN(C)CC1CC1	nt	-3.2	2.4	-4.0	8.9
CCn1c(SCC(=O)N/N=C/c2cc(OC)c(O)c(OC)c2)nc2ccccc21	-13.5	nt	2.6	nt	nt
COc1cccc(/C=N/NC(=O)C[n+]2ccccc2)c1O	-10.4	nt	67.3*	nt	nt
C[C@H](NC(=O)C[C@H]1CC[C@H]2[C@@H](COC[C@H](O)CN2C(=O)Nc2ccccc2)O1)c1ccccc1	nt	0.4	3.3	43.0*	1.4
O=C(c1ccccc1)c1coc2ccc(O)c(Cl)c12	2.5	-5.2	-3.9	2.9	-45.5*
CN1C(=O)c2cc(NC(=O)C3CCCC3)ccc2OC[C@@H]2O[C@@H](CC(=O)Nc3ccccc3)CC[C@@H]21	nt	2.3	0.6	1.6	0.5
CCc1ccc(/C=C2/SC(=S)N(CCC(=O)NCCCN3CCOCC3)C2=O)cc1	-9.2	-7.6	2.2	0.4	-1.7
COC(=O)CN1C(=S)N(c2ccc(Cl)cc2)C(=O)C1CC(=O)Nc1ccc(F)cc1 (stereo not given)	-9.2	nt	3.2	2.6	-24.9*
